Source: PubChem (several laboratories)
NadD block = inhibitors of S. aureus NadD, primary screen, biochemical, colorimetric, uHTS; Nicotinate-nucleotide adenylyltransferase NadD (Staphylococcus aureus N315); actives 0.78% (n = 360,000); purified NadD enzyme, colorimetric absorbance read-out; inhibition, % at 20 µM; AID 602399, 2012; in the data active = inhibition above about 26%
Myeloid diff 2 = induction of myeloid progenitor differentiation, primary screen, cell-based, flow cytometry, MLPCN library; calls only at 10 µM; actives 1% (n = 360,000); ER-HoxA9 myeloid progenitors, lysozyme-GFP differentiation; AID 624256, 2012;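 active = normalized GFP-positive differentiation at or above the plate's own cutoff, the solvent-only control mean plus 3 SD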;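 also: cells exposed to compound for four days before flow analysis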
FAS TE block = FAS thioesterase domain inhibitors, primary screen, biochemical, fluorescence intensity, uHTS. recombinant FAS-TE, OMFH fluorogenic substrate, fluorescence endpoint. AID 602261, 2012. inhibition, % at 15 µM. Fatty acid synthase (Homo sapiens), P49327. actives 0.67% (n = 360,000);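 active = compounds whose normalised, plate-corrected inhibition of enzyme fluorescence in the single-dose primary screen is 50% or more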
CRFR2-BP antag = antagonists of CRF-BP/CRF-R2 complex, primary screen, cell-based, HEK293, calcium dye fluorescence, uHTS; inhibition, % at 11.8 µM; actives 0.59% (n = 350,000); CRF-induced calcium fluorescence;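 active = inhibition of the ligand-induced calcium signal above about 50% at the single tested concentration, limit read from the data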
CendR NRP1 mod = modulators of CendR peptide binding to NRP-1, primary screen, biochemical, fluorescence polarization, uHTS | actives 0.85% (n = 360,000) | FAM-RPARPAR peptide binding to NRP-1 | AID 602438, 2012 | Neuropilin-1 (Homo sapiens), O14786 | inhibition, % at 25 µM;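 active = inhibition or corrected inhibition above about 18%, plus a signal ratio from 0.5 to 1.5, limit read from the data, passing the limit was not always enough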
Large screens that a line does not name were inactive. Sampled rows, rich in hits. Any-hit rate of the full collection: about 3.6%.

Cc1onc(-c2ccccc2)c1C(=O)NC(=S)NNC(=O)c1ccccc1O	Myeloid diff 2 active
CCOc1ccc(S(=O)(=O)Nc2cccnc2)cc1	CRFR2-BP antag 53
Cc1cc(C(c2nnnn2Cc2ccccc2)N2CCOCC2)c(C)n1-c1ccc2c(c1)OCO2 (stereo not drawn)	none
O=C(Nc1cc(Br)ccc1O)c1cc(-c2ccccc2)on1	none
O=C(COc1cc2oc(=O)cc(-c3ccccc3)c2cc1Cl)NCCN1CCOCC1	none
COc1cc2c(C#N)c(N3CCCCC3)nc(N)c2c(N)n1	none
O=C(c1cccc(F)c1)N1CCC(c2nc3ccccc3s2)CC1	none
C=C1C[C@@]23CCC4[C@@](C)(CCC[C@@]4(C)C(=O)OC)C2CC[C@]1(OC(C)=O)C3 (stereo partly drawn)	CendR NRP1 mod 30
O=C(Nc1nc2ccccc2n1Cc1ccccc1)c1ccc(COc2ccccc2[N+](=O)[O-])o1	none
Cc1[nH]n(C(N)=S)c(=O)c1N=Nc1cc(-c2ccc(Br)cc2)[nH]n1	NadD block 43, CRFR2-BP antag 80
COc1ccccc1N1CCN(CC(=O)Nc2c(C)n[nH]c2C)CC1	CRFR2-BP antag 68
Cc1nc(-c2ccccc2)sc1C(=O)CSc1ccc(F)cc1	none
O=C(Nc1ccc(-c2nnc3n2CCCCC3)cc1)c1cc2ccccc2o1	none
COc1cc(/C=C2/SC(=Nc3ccc(O)cc3)NC2=O)cc(OC)c1O	Myeloid diff 2 active
O=C(CSCc1ccccc1)Nc1ccc(S(=O)(=O)N2CCOCC2)cc1	CendR NRP1 mod 27
C[C@@H]1CN([C@H](C)CO)C(=O)CCCn2nncc2CO[C@H]1CN(C)S(=O)(=O)c1cn(C)cn1	CendR NRP1 mod 27
COc1ccc(-c2ccnc3[nH]n(-c4ccccc4)c(=O)c23)cc1	Myeloid diff 2 active
O=C(Nc1nccs1)c1cn(-c2ccccc2)nc1-c1ccncc1	Myeloid diff 2 active
COc1ccc(C)cc1NC(=O)COC(=O)C1COc2ccccc2O1 (stereo not drawn)	none
CCOc1ccc(NC(=O)CCC(=O)Oc2ccc(C)cc2)cc1	none
CN(CC(=O)Nc1ccc(F)cc1)C(=O)COC(=O)CN1C(=O)NC2(CCCC2)C1=O	none
Cc1cc(C)cc(Cn2c3ccc(NC(=O)NCc4ccc(F)cc4)cc3c(=O)n2C)c1	none (no result: CRFR2-BP antag)
CC1(C)CC(=O)C2=C(C1)Oc1ncn3nc(-c4cccnc4)nc3c1C2c1ccccc1 (stereo not drawn)	CendR NRP1 mod 31
CCN(CC)C(=O)Cn1cnc2sc(C(=O)N3CCN(Cc4ccc5c(c4)OCO5)CC3)c(C)c2c1=O	none
CC(=NN1CC(=O)NC1=O)c1ccc([N+](=O)[O-])o1	none
CCC(C)(C)NC(=O)C(c1ccco1)N(C(=O)c1csnn1)c1cccc(F)c1 (stereo not drawn)	Myeloid diff 2 active, CendR NRP1 mod 34
CC(C)(C)NC(=O)c1nc2nc(-c3ccccc3)cc(C(F)(F)F)n2n1	none
Clc1ccccc1-c1ccc2nccn2c1	none (no result: CRFR2-BP antag)
Cc1cc(C(=O)Cn2nnc3ccccc3c2=O)c(C)n1-c1ccccc1F	Myeloid diff 2 active
CNC(=O)/C(C#N)=C/c1ccc(-c2ccccc2[N+](=O)[O-])o1	none
Cc1cc(O)cc2c1O[C@@](C)(CCC[C@@H](C)CCC[C@@H](C)CCCC(C)C)CC2	none
O=C1OC(c2cccs2)=N/C1=C/c1ccc(-c2cccc(C(=O)O)c2)o1	none
Cc1cccc(N2C(=O)N3[C@H](c4ccc(Cl)cc4)[C@@H]4C(=O)N(C5CCCCC5)C(=O)[C@@H]4[C@]3(Cc3ccc(Cl)cc3)C2=O)c1	FAS TE block 94
Cc1cccc(N2CCN(C(=O)c3cc4c(=O)n(C)c5ccccc5c4n3C)CC2)c1C	Myeloid diff 2 active
c1ccc(COc2ncnc3c2ncn3CCCNC2CCN(Cc3ccccc3)CC2)cc1	none
Nc1cccc(Oc2c(F)c(F)c(Oc3cccc(N)c3)c(F)c2F)c1	none
NS(=O)(=O)c1cc(C(=O)NNC(=O)c2ccc3c(c2)OCO3)ccc1Cl	CendR NRP1 mod 28
O=C(NNC(=O)c1csc(N2CCOCC2)n1)c1ccc(=O)[nH]c1	CendR NRP1 mod 25
Cc1onc(-c2c(Cl)cccc2Cl)c1C(=O)N/N=C(\N)COc1ccc(Cl)cc1	none
Cc1nc(SCc2ccc(C(=O)O)cc2)nc2c1CCCC2	CendR NRP1 mod 42
CC(=O)OCC(=O)[C@@]1(O)CC[C@H]2[C@@H]3C[C@H](C)C4=CC(=O)C=C[C@]4(C)[C@H]3[C@@H](O)C[C@@]21C	none
O=C(O)Cc1sc(NCCc2ccccc2)nc1-c1ccc(F)cc1	Myeloid diff 2 active
Cc1ccc(Sc2cc(NCCCO)c([N+](=O)[O-])c3nonc23)cc1	none
Cc1c(S(=O)(=O)c2ccccn2)c(N)n(Cc2ccccc2Cl)c1C	Myeloid diff 2 active
CCOC(=O)C(NC(=O)c1cccnc1)(Nc1cccc(C)n1)C(F)(F)F (stereo not drawn)	none
Cc1onc(-c2ccccc2)c1C(=O)N1CCCC1	CendR NRP1 mod 20.8
CCN(C(=O)CSc1ccccn1)C1CCCCC1	none
CC12CCC(=O)N1C(C(=O)NCCc1ccc(F)cc1)CS2 (stereo not drawn)	none
COC/C=C/C1=CC2=CC(=O)C(C)(OC(=O)c3cnc4ccccc4n3)C(=O)C2=CN1CCCCO (stereo not drawn)	none
CC12CCC(=O)N1C(C(=O)NCCc1ccccc1)CS2 (stereo not drawn)	CendR NRP1 mod 25
CC(=O)Nc1ccc(S(=O)(=O)NCCC(=O)NCCCc2ccccc2)cc1	CendR NRP1 mod 22.4
CC(=O)OCC(=O)C1(O)CCC2C3CC(C)C4=CC(=O)C=CC4(C)C3=CCC21C (stereo not drawn)	CendR NRP1 mod 19
Cc1cc(N/C(=N/S(=O)(=O)c2cc(F)ccc2F)c2ccccc2)n(-c2ccccc2)n1	CendR NRP1 mod 27
CCOC(=O)C1=C(O)c2ccccc2C(=O)/C1=C\c1ccc(C)cc1	Myeloid diff 2 active
CCN(CC)C(=O)c1[nH]cnc1C(=O)N[C@@H](C)C(=O)OC(C)(C)C	none
O=C(Nc1cccc(NC(=O)c2cccs2)c1)c1ccc([N+](=O)[O-])o1	Myeloid diff 2 inconclusive
Cc1ccc(S(=O)(=O)N2CCC(=O)N(CCOC(=O)Nc3ccccc3C)CC2)cc1	CendR NRP1 mod 19
N#Cc1ccc(NC(=O)COC(=O)C2Cc3ccccc3CN2C(=O)c2ccccc2)cc1 (stereo not drawn)	Myeloid diff 2 active
C[C@@H]1CN([C@H](C)CO)C(=O)c2cc(C#C[C@@H](C)O)cnc2O[C@H]1CN(C)C(=O)c1ccc(F)cc1	none
